From PMC7862700, “An all-to-all approach to the identification of sequence-specific readers for epigenetic DNA modifications on cytosine” come the findings set out here.

Holding throughout (assay): DAPPL (digital affinity profiling via proximity ligation, sequencing); 10 mM Tris-HCl pH 7.5, 50 mM NaCl, 1 mM DTT, 4% glycerol, room temperature, 30 min; GST-TFs on glutathione beads, 16-mer random dsDNA library, 0.1% formaldehyde crosslink after washing; high values mean tight binding
Settings in all cases: protein: recombinant; tags: N-terminal GST; dsDNA, one strand shown

One experiment has as its target T1, FLI1 (Homo sapiens, UniProt Q01543 1-452).
T1 sequence: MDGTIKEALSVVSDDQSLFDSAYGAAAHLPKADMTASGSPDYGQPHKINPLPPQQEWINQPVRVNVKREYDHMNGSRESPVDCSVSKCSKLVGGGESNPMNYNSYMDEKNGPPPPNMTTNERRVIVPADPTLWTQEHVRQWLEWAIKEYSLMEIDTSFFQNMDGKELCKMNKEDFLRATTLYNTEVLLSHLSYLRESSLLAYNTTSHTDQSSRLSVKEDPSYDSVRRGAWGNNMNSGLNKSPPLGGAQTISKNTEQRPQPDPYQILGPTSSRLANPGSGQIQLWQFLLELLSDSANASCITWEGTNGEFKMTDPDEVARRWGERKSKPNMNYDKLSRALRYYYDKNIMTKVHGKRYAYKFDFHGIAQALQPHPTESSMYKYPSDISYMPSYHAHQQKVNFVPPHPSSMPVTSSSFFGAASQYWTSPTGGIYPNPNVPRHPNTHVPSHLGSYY
In short, it runs like this: (§1)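 Beads coated with glutathione captured GST-fused human transcription factors that had been expressed in yeast, and the factors were then given DNA barcodes and pooled with a tag-only sample. The pools were incubated with 200 nmole of a random double-stranded 16-mer DNA library in Tris/NaCl/DTT/glycerol buffer for 30 min at room temperature, washed, crosslinked with 0.1% formaldehyde and proximity-ligated with BsaI/T4 ligase at 37 °C for 1 h. PCR amplification and Illumina NextSeq500 sequencing came last. Binding signal is each hexamer's read frequency for a factor divided by its frequency for the tag-only sample.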

Another experiment has as its target T2, ELK1 (Homo sapiens, UniProt P19419 1-428).
T2 sequence: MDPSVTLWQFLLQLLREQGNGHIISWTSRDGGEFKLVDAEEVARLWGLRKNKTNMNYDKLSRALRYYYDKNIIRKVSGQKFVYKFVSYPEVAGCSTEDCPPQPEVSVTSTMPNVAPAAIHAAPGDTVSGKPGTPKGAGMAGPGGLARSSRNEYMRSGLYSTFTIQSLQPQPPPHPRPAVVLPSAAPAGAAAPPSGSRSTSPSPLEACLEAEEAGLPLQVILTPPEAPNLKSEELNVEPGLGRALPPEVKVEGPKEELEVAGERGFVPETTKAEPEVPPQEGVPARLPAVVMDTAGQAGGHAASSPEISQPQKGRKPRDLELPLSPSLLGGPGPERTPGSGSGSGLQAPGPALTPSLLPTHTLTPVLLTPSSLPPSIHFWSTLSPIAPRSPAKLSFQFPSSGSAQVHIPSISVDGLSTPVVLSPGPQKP
In short, it runs like this: as §1

A further experiment concerns the target T3, GABPA (Homo sapiens, UniProt Q06546 1-454).
T3 sequence: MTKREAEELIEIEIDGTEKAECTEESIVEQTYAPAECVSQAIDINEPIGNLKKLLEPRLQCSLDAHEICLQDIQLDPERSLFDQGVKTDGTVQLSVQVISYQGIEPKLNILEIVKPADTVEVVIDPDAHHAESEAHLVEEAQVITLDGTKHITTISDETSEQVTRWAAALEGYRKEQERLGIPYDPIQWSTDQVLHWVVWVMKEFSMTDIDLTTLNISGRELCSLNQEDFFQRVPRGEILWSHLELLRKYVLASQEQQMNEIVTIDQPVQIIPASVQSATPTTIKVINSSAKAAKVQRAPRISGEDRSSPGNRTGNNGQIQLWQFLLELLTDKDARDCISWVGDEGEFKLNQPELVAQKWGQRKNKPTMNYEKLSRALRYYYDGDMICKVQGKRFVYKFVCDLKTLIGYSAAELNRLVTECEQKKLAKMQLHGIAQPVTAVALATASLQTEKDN
In a few lines: as §1

Another experiment concerns the target T4, ERG (Homo sapiens, UniProt P11308 1-479).
T4 sequence: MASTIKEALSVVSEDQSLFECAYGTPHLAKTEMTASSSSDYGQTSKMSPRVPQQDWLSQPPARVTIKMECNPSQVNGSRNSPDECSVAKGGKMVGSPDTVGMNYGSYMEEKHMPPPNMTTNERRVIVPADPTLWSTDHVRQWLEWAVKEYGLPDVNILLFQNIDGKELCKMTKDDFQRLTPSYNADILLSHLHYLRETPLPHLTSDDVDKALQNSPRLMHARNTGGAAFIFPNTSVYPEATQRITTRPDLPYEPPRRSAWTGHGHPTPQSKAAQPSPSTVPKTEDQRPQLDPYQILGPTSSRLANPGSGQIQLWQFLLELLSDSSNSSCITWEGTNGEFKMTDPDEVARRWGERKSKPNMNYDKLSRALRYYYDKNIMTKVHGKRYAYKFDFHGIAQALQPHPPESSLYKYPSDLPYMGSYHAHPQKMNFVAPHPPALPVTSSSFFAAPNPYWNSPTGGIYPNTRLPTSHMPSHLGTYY
In a few lines: as §1

Another experiment concerns the target ELF1 (Homo sapiens, UniProt P32519 1-619). In short, it runs like this:
as §1

Another experiment deals with T5, EHF (Homo sapiens, UniProt Q9NZC4 1-300).
T5 sequence: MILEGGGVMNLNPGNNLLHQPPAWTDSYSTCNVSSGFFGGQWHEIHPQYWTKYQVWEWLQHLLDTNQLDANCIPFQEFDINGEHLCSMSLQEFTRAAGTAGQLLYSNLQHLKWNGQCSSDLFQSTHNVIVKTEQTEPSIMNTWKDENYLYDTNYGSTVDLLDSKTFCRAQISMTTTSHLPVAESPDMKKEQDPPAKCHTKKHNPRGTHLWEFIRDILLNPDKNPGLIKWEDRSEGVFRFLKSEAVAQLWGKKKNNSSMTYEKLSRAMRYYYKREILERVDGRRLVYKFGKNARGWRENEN
In short, it runs like this: as §1

The target of another experiment is SPIB (Homo sapiens, UniProt Q01892 1-262). In a few lines:
as §1

A further experiment concerns the target T6, ELK3 (Homo sapiens, UniProt P41970 1-407).
T6 sequence: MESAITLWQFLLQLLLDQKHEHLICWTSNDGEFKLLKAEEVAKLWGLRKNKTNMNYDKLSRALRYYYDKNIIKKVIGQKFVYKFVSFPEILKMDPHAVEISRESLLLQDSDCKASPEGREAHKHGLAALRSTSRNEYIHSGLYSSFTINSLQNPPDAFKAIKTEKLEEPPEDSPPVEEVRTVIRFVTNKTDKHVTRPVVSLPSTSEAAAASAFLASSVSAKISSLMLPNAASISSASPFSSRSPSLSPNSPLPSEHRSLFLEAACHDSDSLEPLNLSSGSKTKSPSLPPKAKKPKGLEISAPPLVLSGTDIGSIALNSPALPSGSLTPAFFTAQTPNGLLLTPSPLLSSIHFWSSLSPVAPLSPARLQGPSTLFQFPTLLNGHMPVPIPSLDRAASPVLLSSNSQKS
In a few lines:
as §1

In another experiment the target is T7, FEV (Homo sapiens, UniProt Q99581 1-238).
T7 sequence: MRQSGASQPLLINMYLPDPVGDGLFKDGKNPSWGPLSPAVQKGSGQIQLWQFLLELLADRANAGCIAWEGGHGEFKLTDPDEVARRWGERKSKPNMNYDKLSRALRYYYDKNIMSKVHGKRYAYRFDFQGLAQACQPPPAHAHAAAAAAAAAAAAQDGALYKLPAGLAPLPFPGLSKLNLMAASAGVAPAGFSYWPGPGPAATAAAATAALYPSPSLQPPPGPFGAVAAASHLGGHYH
In a few lines:
as §1

The target of the next experiment is ETV5 (Homo sapiens, UniProt P41161 1-510). In short, it runs like this:
as §1

In a further experiment the target is T8, SPIC (Homo sapiens, UniProt Q8N5J4 1-248).
T8 sequence: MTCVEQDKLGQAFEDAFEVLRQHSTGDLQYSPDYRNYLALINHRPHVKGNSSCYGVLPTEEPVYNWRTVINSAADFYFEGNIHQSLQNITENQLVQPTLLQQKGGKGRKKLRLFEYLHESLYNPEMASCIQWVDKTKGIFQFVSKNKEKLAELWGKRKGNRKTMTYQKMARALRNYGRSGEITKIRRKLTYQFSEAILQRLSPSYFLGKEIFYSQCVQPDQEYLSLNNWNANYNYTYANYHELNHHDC
In a few lines:
as §1

The next experiment concerns the target ELF4 (Homo sapiens, UniProt Q99607 1-663). In short, it runs like this: as §1
The next experiment has as its target T9, ELK4 (Homo sapiens, UniProt P28324-2 1-405).
T9 sequence: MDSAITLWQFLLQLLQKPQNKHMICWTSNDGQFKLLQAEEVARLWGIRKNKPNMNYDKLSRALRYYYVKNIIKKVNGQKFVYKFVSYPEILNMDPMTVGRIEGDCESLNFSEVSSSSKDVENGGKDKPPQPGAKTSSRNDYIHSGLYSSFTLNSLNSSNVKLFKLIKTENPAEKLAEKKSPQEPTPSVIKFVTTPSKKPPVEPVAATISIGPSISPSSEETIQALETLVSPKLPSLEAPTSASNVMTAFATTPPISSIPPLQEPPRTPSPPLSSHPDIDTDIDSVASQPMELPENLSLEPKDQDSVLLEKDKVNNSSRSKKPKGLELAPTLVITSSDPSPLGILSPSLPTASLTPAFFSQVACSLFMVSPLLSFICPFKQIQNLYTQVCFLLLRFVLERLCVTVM
In a few lines: as §1

The target in a further experiment is T10, ETV2 (Homo sapiens, UniProt O00321 1-342).
T10 sequence: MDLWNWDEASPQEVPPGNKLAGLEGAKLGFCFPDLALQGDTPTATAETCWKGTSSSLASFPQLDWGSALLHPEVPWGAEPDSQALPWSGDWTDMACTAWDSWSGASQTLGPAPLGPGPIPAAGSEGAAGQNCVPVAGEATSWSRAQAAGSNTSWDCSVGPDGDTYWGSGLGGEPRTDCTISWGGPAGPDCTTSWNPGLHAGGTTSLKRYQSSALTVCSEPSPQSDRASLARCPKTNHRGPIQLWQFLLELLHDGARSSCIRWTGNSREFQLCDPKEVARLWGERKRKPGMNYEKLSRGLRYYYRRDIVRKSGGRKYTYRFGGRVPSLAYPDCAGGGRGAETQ
In short, it runs like this:
as §1

The next experiment has as its target T11, ELF3 (Homo sapiens, UniProt P78545 1-371).
T11 sequence: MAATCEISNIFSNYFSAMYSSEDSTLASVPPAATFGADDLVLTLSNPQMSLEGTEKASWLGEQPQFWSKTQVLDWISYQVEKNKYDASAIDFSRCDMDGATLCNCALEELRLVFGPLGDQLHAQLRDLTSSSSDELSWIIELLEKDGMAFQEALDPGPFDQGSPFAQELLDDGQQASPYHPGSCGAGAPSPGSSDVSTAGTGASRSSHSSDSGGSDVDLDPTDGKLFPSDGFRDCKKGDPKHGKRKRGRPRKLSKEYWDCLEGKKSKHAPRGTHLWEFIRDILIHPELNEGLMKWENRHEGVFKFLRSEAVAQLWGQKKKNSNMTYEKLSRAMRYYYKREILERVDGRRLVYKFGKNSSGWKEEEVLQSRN
In a few lines:
as §1

In another experiment the target is ETV1 (Homo sapiens, UniProt P50549 1-477). In a few lines:
as §1

The target of a further experiment is SPI1 (Homo sapiens, UniProt P17947 1-270). In a few lines: as §1

Chain of ETV1 (P50549 whole entry): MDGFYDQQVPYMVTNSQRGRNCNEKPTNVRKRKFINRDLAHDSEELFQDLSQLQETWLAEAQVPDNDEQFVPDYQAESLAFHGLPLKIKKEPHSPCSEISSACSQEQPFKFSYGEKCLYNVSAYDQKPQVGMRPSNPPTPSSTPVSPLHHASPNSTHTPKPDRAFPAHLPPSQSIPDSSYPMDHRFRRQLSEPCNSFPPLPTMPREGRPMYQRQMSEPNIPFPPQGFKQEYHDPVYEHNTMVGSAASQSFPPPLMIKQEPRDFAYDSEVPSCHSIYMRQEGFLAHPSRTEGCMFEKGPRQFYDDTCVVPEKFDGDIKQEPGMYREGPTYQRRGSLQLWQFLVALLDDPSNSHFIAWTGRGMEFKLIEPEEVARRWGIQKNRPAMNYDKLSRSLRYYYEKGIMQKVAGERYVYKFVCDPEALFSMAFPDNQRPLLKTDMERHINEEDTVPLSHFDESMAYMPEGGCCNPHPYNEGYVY
Chain of SPIB (Q01892 whole entry): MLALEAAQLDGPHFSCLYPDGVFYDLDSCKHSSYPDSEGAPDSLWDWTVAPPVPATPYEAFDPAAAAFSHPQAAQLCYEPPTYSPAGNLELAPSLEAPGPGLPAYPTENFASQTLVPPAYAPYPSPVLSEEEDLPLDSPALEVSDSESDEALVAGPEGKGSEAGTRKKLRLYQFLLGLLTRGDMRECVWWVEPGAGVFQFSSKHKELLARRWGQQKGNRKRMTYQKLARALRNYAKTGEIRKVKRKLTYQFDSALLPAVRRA
Chain of ETV5 (P41161 whole entry): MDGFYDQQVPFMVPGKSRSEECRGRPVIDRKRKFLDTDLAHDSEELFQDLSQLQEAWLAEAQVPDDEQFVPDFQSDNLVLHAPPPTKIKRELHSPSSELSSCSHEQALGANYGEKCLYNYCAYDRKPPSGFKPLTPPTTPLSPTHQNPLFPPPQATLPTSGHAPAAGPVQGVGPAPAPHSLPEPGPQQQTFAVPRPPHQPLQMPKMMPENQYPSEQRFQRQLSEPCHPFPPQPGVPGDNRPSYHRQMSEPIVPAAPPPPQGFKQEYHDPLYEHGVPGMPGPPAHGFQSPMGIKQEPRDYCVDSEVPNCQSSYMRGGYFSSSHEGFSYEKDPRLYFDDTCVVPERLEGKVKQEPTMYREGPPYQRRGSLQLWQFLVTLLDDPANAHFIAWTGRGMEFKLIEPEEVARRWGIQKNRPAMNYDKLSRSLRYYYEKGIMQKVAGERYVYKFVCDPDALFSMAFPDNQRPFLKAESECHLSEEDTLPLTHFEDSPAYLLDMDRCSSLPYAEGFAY
Chain of ELF1 (P32519 whole entry): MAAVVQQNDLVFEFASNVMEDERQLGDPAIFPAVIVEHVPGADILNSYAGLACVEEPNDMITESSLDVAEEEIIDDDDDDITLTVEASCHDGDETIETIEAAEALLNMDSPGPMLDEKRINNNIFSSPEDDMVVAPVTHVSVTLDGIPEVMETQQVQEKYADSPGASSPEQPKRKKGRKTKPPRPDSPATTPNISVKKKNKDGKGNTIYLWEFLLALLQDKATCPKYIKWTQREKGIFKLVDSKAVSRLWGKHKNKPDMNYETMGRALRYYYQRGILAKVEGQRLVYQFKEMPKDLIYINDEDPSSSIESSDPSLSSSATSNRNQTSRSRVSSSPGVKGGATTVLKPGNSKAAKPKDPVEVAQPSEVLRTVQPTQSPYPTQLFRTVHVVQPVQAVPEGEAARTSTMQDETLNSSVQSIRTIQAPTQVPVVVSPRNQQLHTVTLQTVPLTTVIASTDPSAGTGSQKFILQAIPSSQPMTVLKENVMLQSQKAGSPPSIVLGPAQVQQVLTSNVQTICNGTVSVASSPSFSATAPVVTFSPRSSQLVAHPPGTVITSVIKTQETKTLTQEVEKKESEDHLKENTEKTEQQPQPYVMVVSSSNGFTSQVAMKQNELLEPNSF
Chain of ELF4 (Q99607 whole entry): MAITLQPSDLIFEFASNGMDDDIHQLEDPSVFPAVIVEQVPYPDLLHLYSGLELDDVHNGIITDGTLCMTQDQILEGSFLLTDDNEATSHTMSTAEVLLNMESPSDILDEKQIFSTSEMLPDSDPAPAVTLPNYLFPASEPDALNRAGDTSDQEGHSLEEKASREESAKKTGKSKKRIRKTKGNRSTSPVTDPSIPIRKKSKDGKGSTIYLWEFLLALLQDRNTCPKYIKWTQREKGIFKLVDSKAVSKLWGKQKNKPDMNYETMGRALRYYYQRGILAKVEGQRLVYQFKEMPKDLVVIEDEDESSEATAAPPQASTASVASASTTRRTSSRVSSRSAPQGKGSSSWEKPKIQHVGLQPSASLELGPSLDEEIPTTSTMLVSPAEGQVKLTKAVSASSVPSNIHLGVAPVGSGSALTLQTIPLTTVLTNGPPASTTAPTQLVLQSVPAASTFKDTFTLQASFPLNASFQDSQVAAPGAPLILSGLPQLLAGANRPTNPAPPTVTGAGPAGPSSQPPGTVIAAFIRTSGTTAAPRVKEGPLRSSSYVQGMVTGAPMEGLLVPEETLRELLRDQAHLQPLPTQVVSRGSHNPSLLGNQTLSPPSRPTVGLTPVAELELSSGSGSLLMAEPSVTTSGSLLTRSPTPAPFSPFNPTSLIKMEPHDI

As to CGCTTG, the binding signal with FLI1 is 1.1 fold enrichment (6-mer frequency, TF over GST control); with ELK1, 1.14 fold enrichment (6-mer frequency, TF over GST control); with GABPA, 1.09 fold enrichment (6-mer frequency, TF over GST control); with ERG, 1.05 fold enrichment (6-mer frequency, TF over GST control); with ELF1, 1.07 fold enrichment (6-mer frequency, TF over GST control); with EHF, 1.04 fold enrichment (6-mer frequency, TF over GST control). The binding signal in the experiment with SPIB is 1.25 fold enrichment (6-mer frequency, TF over GST control); with ELK3, 1.07 fold enrichment (6-mer frequency, TF over GST control); with FEV, 1.08 fold enrichment (6-mer frequency, TF over GST control); with ETV5, 1.06 fold enrichment (6-mer frequency, TF over GST control); with SPIC, 1.16 fold enrichment (6-mer frequency, TF over GST control); in the experiment with ELF4, 1.01 fold enrichment (6-mer frequency, TF over GST control). For the same sequence, the binding signal in the experiment with ELK4 is 1 fold enrichment (6-mer frequency, TF over GST control); with ETV2, 1.07 fold enrichment (6-mer frequency, TF over GST control); with ELF3, 1.2 fold enrichment (6-mer frequency, TF over GST control); with ETV1, 1.15 fold enrichment (6-mer frequency, TF over GST control).

For the sequence GTATGG, the binding signal with FLI1 was 1.12 fold enrichment (6-mer frequency, TF over GST control); with ELK1 it was 1.04 fold enrichment (6-mer frequency, TF over GST control); with GABPA, 1.04 fold enrichment (6-mer frequency, TF over GST control); with ELF1 it was 1.08 fold enrichment (6-mer frequency, TF over GST control); with EHF, 1.05 fold enrichment (6-mer frequency, TF over GST control); in the experiment with SPI1 it was 1.06 fold enrichment (6-mer frequency, TF over GST control). The binding signal is 1.1 fold enrichment (6-mer frequency, TF over GST control) in the experiment with SPIB; 1.01 fold enrichment (6-mer frequency, TF over GST control) in the experiment with FEV; 1.02 fold enrichment (6-mer frequency, TF over GST control) with ETV5; 1.08 fold enrichment (6-mer frequency, TF over GST control) with SPIC; 1.02 fold enrichment (6-mer frequency, TF over GST control) with ELF4; 1.01 fold enrichment (6-mer frequency, TF over GST control) with ELK4. Besides, the binding signal is 1.03 fold enrichment (6-mer frequency, TF over GST control) with ETV2; 1.04 fold enrichment (6-mer frequency, TF over GST control) with ELF3; 1.16 fold enrichment (6-mer frequency, TF over GST control) with ETV1.
